Only some compounds are listed: those with a hit (about 7.8% of all), similar ones and a draw of the others.
VACV Venus inh: qHTS for Stage-Specific Inhibitors of Vaccinia Orthopoxvirus: Venus Reporter Primary qHTS. Vaccinia virus Venus reporter expression, fluorescence. Potency, µM (series often up to 36.5 µM), usual class: inhibitors. 0.46% of 330,000 active; calls by dose curve; tested in A549 cells; also: nearly all actives have a fitted effect of over 30% in size
HCV inhibitor: qHTS Assay for Inhibitors of Hepatitis C Virus (HCV). Huh7.5.1 HCVcc-Cre infection, luciferase reporter, 44 h. Potency, µM (top dose mostly 41.8 µM), usual class: inhibitors. 3.4% of 340,000 active; active = well fitted inhibition curve with a large enough effect; inconclusive = small, poorly fitted or top-dose-only effect, or another doubt; inactive = no such curve, though single readings can be large or run the other way
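Antiviral activity was scored by luciferase reporter output from cells infected with HCVcc-Cre (~0.5 moi) in presence of compound, 44 h infection period, cells seeded 1,000/well 4 h prior.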
HCMV inh: qHTS Assay for inhibitors of the human cytomegalovirus (HCMV). AID 1259415, 2018. 4.5% of 410,000 active. activity change, negative = inhibition, % at 57.5 µM. HFF cells, HCMV-luciferase reporter, 72 h; hits give low values; in the data active = activity change below about -60%; inconclusive = no clear call, values can overlap the other calls; inactive = above about -39%
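HFF cells seeded 16 h at 37C, treated with compounds, infected with luciferase-reporter HCMV at MOI 1 PFU/cell; luciferase read at 72 h post infection, normalized to buffer-only and Salinomycin controls.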
Lassa entry inh: qHTS for Inhibitors of binding or entry into cells for Lassa Virus | Lassa virus pseudotype entry inhibition, cell reporter | Potency, µM (series often up to 37.9 µM), usual class: inhibitors | 1.2% of 300,000 active | AID 540256, 2011; calls by dose curve; tested in HEK293 cells; also: nearly all actives have a fitted effect of over 50% in size
Marburg entry inh: qHTS for inhibitors of binding or entry into cells for Marburg Virus; Marburg virus pseudotyped entry inhibition, cell reporter; Potency, µM (highest dose often 37.8 µM), usual class: inhibitors; 1.8% of 300,000 active; AID 540276, 2011; calls by dose curve; tested in HEK293 cells
Vaccinia mCherry: qHTS for Stage-Specific Inhibitors of Vaccinia Orthopoxvirus: mCherry Reporter Primary qHTS. Vaccinia virus mCherry reporter infection, fluorescence. Potency, µM (titrated, usually from 36.5 µM), usual class: inhibitors. 0.63% of 310,000 active; calls by dose curve; tested in A549 cells; also: nearly all actives have a fitted effect of over 35% in size
Hits are given with their value; . = inactive; ? = inconclusive; / = no result given; [ ] = remark or other dose.

SMILES | VACV Venus inh | HCV inhibitor | HCMV inh | Lassa entry inh | Marburg entry inh | Vaccinia mCherry
Cc1nn(S(=O)(=O)c2cccc([N+](=O)[O-])c2)c(C)c1Br | . | ? | . | . | . | .
O=C(c1ccccc1)C(CCC(CN1CCOCC1)C(=O)c1ccccc1)CN1CCOCC1 (centres undefined) | 7.9µM | 5.6µM | -105 | 14µM | ? | /
CCCCCSc1nc2sc3c(c2c(=O)n1-c1ccc(OC)cc1)CCN(C(C)=O)C3 | . | / | ? | . | . | .
Brc1ccc2ncnc(NCc3ccccc3)c2c1 | ? | 10µM | -96 | ? | ? | /
CNc1ccc(OC)cc1-n1cnc(-c2ccc([N+](=O)[O-])cc2)c1 | . | . | . | . | ? | ?
CCS(=O)(=O)c1nc2ccccc2n1CC(=O)Nc1ccccc1C(=O)OC | . | / | . | . | . | .
COc1ccc(C(=O)CC(=O)c2ccc(OC)cc2)cc1 | . | . | . | . | . | .
COc1ccccc1N=C(C)C1=C(O)CC(c2ccccc2)CC1=O (centres undefined) | ? | ? | -84 | ? | ? | ?
CCc1ccc(NC(=O)C2CCN(c3ccc(Sc4ccc(C)cc4)nn3)CC2)cc1 | . | / | . | . | . | .
CCC1=C(c2ccc(C)cc2)S(=O)(=O)N=C1N1CCC(C(=O)NCc2ccc(N(C)C)cc2)CC1 | . | / | . | . | / | .
CN(C)S(=O)(=O)c1ccc(C(=O)NCCSc2c(-c3ccccc3)[nH]c3ccccc23)cc1 | ? | / | -72 | ? | . | ?
CC(C)(C)c1ccc(OCC(=O)Nc2ccc(S(=O)(=O)Nc3ncccn3)cc2)cc1 | . | / | . | . | / | .
CCOC(=O)C1=C(O)CCn2c1nc1ccccc12 | / | . | -107 | . | . | /
O=C(Cn1c(=O)oc2ccccc21)Nc1nc(-c2ccc(Br)cc2)cs1 | . | . | -61 | ? | ? | .
Nc1nc(N)c(N=Nc2ccc(Cl)cc2)c(=O)[nH]1 | / | 5.6µM | . | / | / | /
COc1cc(/C=N/NC(=O)c2ccc(-c3ccccc3)cc2)cc(OC)c1OC | ? | . | ? | . | . | 5.6µM
COc1cc(OC)cc(C(=O)Nc2nc3ccc(S(C)(=O)=O)cc3s2)c1 | . | . | . | . | ? | .
CCCCSc1nnc2n(-c3ccc(OC)cc3)c(=O)c3c4c(sc3n12)COC(C(C)C)C4 (centres undefined) | . | / | . | . | . | .
COc1cc(NC(=O)NCc2ccco2)ccc1-c1ccc(NC(=O)NCc2ccco2)cc1OC | . | 11.2µM | -66.7 | ? | ? | ?
CCC(CC)C(=O)Nc1cccc(-c2nc3ncccn3c2C)c1 | .[7.34 µM] | / | . | . | / | .[7.34 µM]
COc1cc(-c2nc(-c3ccccc3)c(-c3cccs3)[nH]2)cc(OC)c1OC | / | 22µM | . | . | ? | /
N#C/C(=C\c1c(Oc2ccc(Cl)cc2)nc2ccccn2c1=O)C(=O)NC1CCS(=O)(=O)C1 (centres undefined) | . | . | . | 3.55µM | ? | .
CN1CCN(CCCOc2ccc(-c3ccccc3)cc2)CC1 | . | 2.8µM | . | ? | ? | .
COc1ccc(NC(=O)CN(C)S(=O)(=O)c2cccc3cccnc23)cc1 | . | . | -66 | / | / | .
COc1cc2c3nnc(-c4ccccc4)c-3cn(Cc3ccc(F)cc3)c2cc1OC | . | . | -66 | . | ? | .
SMILES | VACV Venus inh | HCV inhibitor | HCMV inh | Lassa entry inh | Marburg entry inh | Vaccinia mCherry
Cc1ccc(S(=O)(=O)N(C)C)cc1NC(=O)c1cncc(Br)c1 | 8.9µM | ? | ? | ? | ? | 6.3µM
COc1ccccc1N1CCN(C(=O)CN2C(=O)COc3ccc(S(=O)(=O)N4CCCC4)cc32)CC1 | . | / | . | . | . | .
O=C(Nc1ccccc1[N+](=O)[O-])c1cncc(Br)c1 | / | . | -74 | . | . | /
COc1ccc(NS(=O)(=O)c2ccc(C)c(C(=O)N3CCN(Cc4cc(OC)ccc4OC)CC3)c2)cc1 | . | ? | . | ? | ? | .
CN(C)Cc1c(C(=O)N/N=C/c2cccc(OCc3c(F)cccc3Cl)c2)nnn1-c1nonc1N | / | ? | -86 | / | / | /
COc1ccc(Nc2nccc3[nH]c(-c4cccc(F)c4)cc23)cc1OC | / | / | . | / | / | /
Cn1nc(-c2ccccc2)c(CO)c1Oc1cccc(C(F)(F)F)c1 | . | ? | . | . | . | .
O=c1n(-c2ccccc2)c(=O)n2n1CC[C@@H]1/C(=N/OC[C@@H](O)COCc3ccco3)[C@H]3O[C@H]3[C@@H](O)[C@@H]12 | / | / | / | / | . | /
COc1ccc(NC(=O)CC2C(=O)N(c3ccc(F)cc3)C(=O)N2Cc2ccco2)cc1 (centres undefined) | . | / | . | . | / | .
CN(C)c1ccc(C2=Cc3ccccc3C2)cc1 | . | / | / | / | / | .
COc1cc(N/N=C/c2ccc(N(C)C)cc2)ncn1 | . | . | . | / | / | .
Cn1c(=O)c2nc(SCC(=O)Nc3ccc(Cl)c(Cl)c3)n(C)c2n(C)c1=O | . | / | . | . | / | .
CN(C)CCCN(C(=O)c1cc2ccccc2oc1=O)c1nc2ccc(F)cc2s1 | . | ? | . | . | . | .
CCc1cc2c(NCc3ccco3)ncnc2s1 | . | 15.8µM | . | . | ? | .
COc1ccc(Cn2ccc3nc(C)c(C(=O)NCc4ccc(F)cc4)cc3c2=O)cc1 | . | / | -77 | ? | / | .
N/C(Cc1cccc2ccccc12)=N\OC(=O)c1cccs1 | . | . | / | . | . | .
Cc1ccc(Nc2ncc(C(=O)N3CCN(c4cccc(Cl)c4)CC3)c3ccccc23)cc1Cl | . | / | . | . | . | .
CCOc1ccc(-c2cc(C(=O)NCCCN3CCN(CC)CC3)c3ccccc3n2)cc1 | / | 8.91µM | . | . | ? | /
Cc1cc(C)cc(NC(=O)Nc2ccc(-n3ccc(C(F)(F)F)n3)cc2)c1 | ? | ? | . | ? | ? | .
COc1ccc(CN2CCC(n3cc(C(=O)N4CCCC4)nn3)CC2)c(OC)c1C | . | / | / | / | / | .
Cc1ccc(C(=O)N2CCN(c3ccc(NC(=O)c4ccc(Br)o4)cc3)CC2)cc1 | . | 10µM | ? | ? | ? | ?
COc1cc(CNCCCN2CCOCC2)cc(Br)c1OCC(=O)N1CCCCC1 | / | ? | . | . | ? | /
Cc1c(Cl)ccc2sc(N3CCN(C(=O)CCS(=O)(=O)c4ccc(F)cc4)CC3)nc12 | ? | / | -70.2 | ? | / | .
COc1cnc(-c2ccccn2)nc1Sc1ccc(C)cc1 | ? | ? | -81 | ? | 6.3µM | ?
CC(=O)c1cn(CC(=O)Nc2ccccc2Cl)c2ccccc12 | / | 11µM | . | / | / | /
CCCc1nc(SCc2cccnc2)c2c(=O)n(C)c(=O)n(C)c2n1 | . | 10µM | . | / | / | .
O=C(CSc1nnc(-c2cc3ccccc3cc2O)n1Cc1ccco1)c1ccc(F)cc1 | / | 16µM | ? | 23µM | ? | /
CC(=O)C1CCC2C3CC(C)C4=CC(=O)CC[C@@]4(C)C3C(O)C[C@@]12C (some centres undefined) | . | / | / | / | / | .
